PubChem BioAssay AID1863 (Southern Research Specialized Biocontainment Screening …, 2009)
Hit rate of the full screen: of about 300,000 compounds, about 480 (0.16%) were called active.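 How the source made its calls: active means inhibition over 29.93%, a cutoff 3 SD above the screen mean, later confirmed by dose response; inconclusive means inhibition over 29.93% but no dose response follow-up; inactive means inhibition at most 29.93% or unconfirmed.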 These entries were drawn from the full list. Entries with a potency or affinity are not part of this list.

test: PhoP-dependent GFP reporter repression – Salmonella Typhimurium, primary screen (AID 1863);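 further: 0% = low Mg2+ inducing control and 100% = high Mg2+ repressing control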; conditions: S. Typhimurium PhoP-regulated promoter GFP reporter, 4 h; at 50 µM; stronger effect = higher value

inhibition, inactive:
Cc1ccc(SC2=C(Sc3ccc(C)cc3)C(=O)c3ccccc3C2=O)cc1 4.97%, O=S1(=O)N=C(SCCO)c2ccccc21 -8.43%, CCn1c(SCC(=O)NCCc2ccccc2)nc2c([nH]c3ccccc32)c1=O -1.21%, CCCc1nc2ccc(NC(=O)NCCC(=O)OCC)cc2c(=O)n1Cc1cccc(Cl)c1 6.26%, O=C(NOC(=O)c1ccccc1F)c1ccc(OC(F)F)cc1 -1.76%, CCCCOC(=O)Cn1c2ccc(OC)cc2c2nc3ccccc3nc21 -30.4%, CCOC(=O)Cn1c(=N)n(CCOc2cccc(C)c2)c2ccccc21 -6.78%, CCCCOC(=O)Cn1c(=O)n(CC(=O)OCCCC)c2ccccc21 1.46%, CCCCCCCCCCOC(=O)Cn1c(COc2ccccc2C)[n+](C)c2ccccc21 13.3%, CCCCCOC(=O)Cn1c(=O)oc2ccc(C)cc21 8.75%, O=C(O)Cn1c(COc2ccc(Cl)cc2)nc2ccccc21 -9.39%, CCCCc1n(CC(=O)c2ccc(Cl)cc2)c2ccccc2[n+]1C 7.69%, Cn1c(COc2ccccc2O)[n+](C)c2ccccc21 19.1%, Cc1onc(-c2c(Cl)cccc2Cl)c1C(=O)Nc1ccc2c(c1)OCO2 5.51%, CN1CCN(NC(=S)NC2CCCCC2)CC1 2.99%, CC1(c2ccncc2)Nc2ccccc2-c2nc3ccccc3n21 (stereo unspecified) 4.56%, CC1CCCCC1NC(=O)CNC(=O)c1cccs1 (stereo unspecified) 0.65%, COC(=O)c1cc(OC)c(OC)cc1NC(=S)N1CCN(Cc2ccccc2)CC1 -2.33%, CCN(Cc1ccccc1)Cc1ccc(OCc2ccccc2)cc1 -0.23%, CC(=O)c1ccc(OCc2cc(C(=O)N3CCN4CCCC4C3)no2)cc1 (stereo unspecified) -1.66%, CCCCOC(=O)Cn1c(=N)n(CCC)c2ccccc21 8.26%, CCCCCCOc1ccc(C(=O)O)cc1 -7.54%, CCCCOC(=O)Cn1c(=O)oc2ccc(C)cc21 1.86%, CCCCCOC(=O)Cn1c(=O)oc2ccccc21 5.08%, CCN(CC)CCN1C(=O)c2ccccc2NC1c1cccc(F)c1 (stereo unspecified) -1.91%, CCN(c1ccc(NC(=O)COC(=O)/C=C/c2cccs2)cc1)C(C)C 1.21%, CCOc1ccc(S(=O)(=O)N(CCO)CCO)cc1-c1nc2c(C(C)(C)C)nn(C)c2c(=O)[nH]1 6.61%, Cc1cc(Br)ccc1OCCNCc1ccccc1 5.75%, OCCNCCCOc1ccc(Cl)cc1Br 9.05%, COCCCNCCCOc1ccc(Cl)cc1Br 16.4%, Clc1ccc(OCCCNCc2ccccc2)c2ccccc12 13.7%, CCc1cc(OCCCCNCc2ccccc2)ccc1Cl -6.28%, COCCNCCCOc1ccc(Br)cc1Cl 2.25%, O=C(COC(=O)c1ccncc1)NCc1ccccc1 -7.25%, CN(CC(=O)Nc1ccc(OC(F)(F)F)cc1)C1CCCCC1 9.36%, COc1cccc(NC(=O)CN(C)C(=O)c2ccc(-c3ccccc3Cl)o2)c1 -0.25%, COCc1cc(=O)[nH]c(-c2ccccc2)n1 9.5%, COc1ccc(/C=C2/SC(=O)N(CCC(=O)Nc3ccc(C)cc3)C2=O)cc1OC 1.5%, Clc1ccccc1OCCn1ccnc1 21.2%, Clc1ccc(OCCn2ccnc2)c(Cl)c1 26.6%, c1ccc2cc(OCCCn3ccnc3)ccc2c1 -2%, Clc1ccccc1OCCCn1ccnc1 2.45%, COc1ccc(Cc2noc(CN(C)CC3CCN(Cc4ccccc4)CC3)n2)cc1OC 0.81%, N#CCCN(C(=O)CSc1nc2nc(-c3cccs3)cc(C(F)(F)F)c2c(=O)[nH]1)c1ccccc1 -5.71%, CC(C)C(=O)NC(=S)Nc1ccccn1 1.05%, COc1ccc(-c2cc(C(=O)Nc3c(C)n(C)n(-c4ccccc4)c3=O)c3ccccc3n2)cc1 6.3%, O=C(O)CNC(=O)c1ccc(NC(=O)/C(=C/c2cccc([N+](=O)[O-])c2)NC(=O)c2ccco2)cc1 1.55%, COc1cc2nc(Nc3ccc(C)c(Cl)c3)nc(N)c2cc1OC -5.89%, Cc1ccc(Nc2nc(N)c3ccccc3n2)cc1C -7.22%, CCOC(=O)N1CCN(C(=O)c2ccc(C)c(S(=O)(=O)Nc3cccc(C)c3C)c2)CC1 -9.54%, Cc1nc(SC(C(=O)c2ccccc2)c2ccccc2)nc2ccccc12 (stereo unspecified) 5.08%, O=Cc1c(N2CCC3(CC2)OCCO3)nc2ccccn2c1=O -5.94%, COc1ccc(/C=N/Nc2cc(C)nc3ccc(Br)cc23)cc1 -2.21%, COc1cccc2c(N/N=C/c3ccccc3)cc(C)nc12 -2.56%, Cc1cc(N/N=C/c2ccc(O)cc2)c2cccc(C)c2n1 -15.4%, Cc1cc(N/N=C/c2ccc(N(C)C)cc2)c2ccccc2n1 5.73%, Cc1ccccc1NC(=O)NC1(C(=O)NCC2CCCO2)CCCCC1 (stereo unspecified) -0.07%, CC1CCCC(C)N1/N=C/c1ccccc1Br (stereo unspecified) -3.03%, CC1CCCC(C)N1/N=C/c1cccc(Br)c1 (stereo unspecified) -2.2%, CC1(C)NC(=O)N(CC(O)CN(c2ccccc2)S(=O)(=O)c2ccccc2)C1=O (stereo unspecified) -1.71%, Cc1ccc(C(=O)N/C(=C\c2ccco2)C(=O)NCc2cccnc2)cc1 2%, CC1(C)C(=O)Nc2ccccc2N1C(=O)Cn1ncc(Cl)c(Cl)c1=O 1.69%, O=C(Nc1cc(N2CCCCC2)ncn1)c1ccccc1 1.2%, COc1ccc(CCNC(=O)c2cc(COc3c(F)cccc3F)on2)c(OC)c1 6.23%, O=C(NC1CCCc2ccccc21)c1ccc([N+](=O)[O-])cc1 (stereo unspecified) -2.23%, O=[N+]([O-])c1ccccc1CNC1CCCc2ccccc21 (stereo unspecified) -9.02%, CNC(=O)c1cn(-c2ccc(Cl)cc2)c(=O)c2ccccc12 -7.59%, CO[C@@H]1[C@@H](OC(N)=O)[C@@H](O)C(Oc2ccc3c(O)c(NC(=O)c4ccc(O)c(CC=C(C)C)c4)c(=O)oc3c2C)OC1(C)C (stereo partly specified) 12.3%, Cc1c(O)ccc2c(O)c(NC(=O)c3ccc4c(c3)CCC(C)(C)O4)c(=O)oc12 -3.81%, CCC1=C(c2ccc(C)cc2)S(=O)(=O)N=C1N1CCC(C(=O)NCCCN2CCCCC2)CC1 -2.43%, Nc1cccc2nsnc12 -14.7%, COc1ccc(-n2nc3cc(N)c(Br)cc3n2)cc1 -2.59%, CCOC(=O)CCCNC(=O)CSc1nnc(-c2ccccc2)c(-c2ccccc2)n1 -8.06%, COC(=O)c1c(C)[nH]c(O)c1C=Nc1ccc(Oc2ccccc2)cc1 -5.37%, CO[C@H]1C=CO[C@@]2(C)Oc3c(C)c(O)c4c(O)c(c5c(nc6cc(C)ccn65)c4c3C2=O)NC(=O)C(C)=CC=C[C@H](C)[C@H](O)[C@@H](C)[C@@H](O)[C@@H](C)[C@H](OC(C)=O)[C@@H]1C -3.25%, CC(/C=C/c1ccccc1F)=N\NC(=O)c1cccc(F)c1 3.59%, O=S(=O)(NCC1CCCO1)c1ccc(NS(=O)(=O)c2ccc(F)cc2)cc1 (stereo unspecified) 0.92%, N#C/C(=C(/O)CSc1ncn[nH]1)c1nc2ccccc2[nH]1 6.19%, Fc1ccccc1/C=N/Nc1ccc(Cl)nn1 -8.24%, Cc1ccccc1/C=N/Nc1ccc(Cl)nn1 1.24%, C=CCN=C1CC(C)(C)C(C(=O)OC)C(O)=C1C(=O)CCC (stereo unspecified) -0.51%, COc1ccc(Cc2nnc(Nc3ccc(C)cc3)o2)cc1OC 1.4%, O=S(=O)(c1ccc2c(c1)OCCO2)N1CCN(Cc2ccc3c(c2)OCO3)CC1 -0.33%, CN1/C(=C\C=N\O)C(C)(C)c2ccccc21 -8.82%, COc1cc(CNCCc2ccc(F)cc2)ccc1OCc1ccc(Cl)nc1 23.3%, Brc1ccc(CNCc2cccs2)cc1 10.4%, c1csc(CNCc2ccncc2)c1 -5.07%, COc1ccccc1CNC(=S)NCc1ccc(F)cc1 -5.45%, COc1ccccc1CNCc1ccc(C)cc1 8.2%, Fc1ccc(CNCc2ccccc2Cl)cc1 5.07%, COc1ccc(NC(=O)COC(=O)CCCc2c[nH]c3ccccc23)cc1 -12.1%, Cc1cc(C)n(C(=O)Cn2nc(C)c(Cl)c2C)n1 3.42%, O=C(c1ccccc1F)N1CCN(S(=O)(=O)c2ccc3c(c2)OCCO3)CC1 6.03%, Cc1c(NC(=O)CSc2nnnn2-c2ccc(F)cc2)c(=O)n(-c2ccccc2)n1C -6.82%, O=C1NC(C(F)(F)F)(C(F)(F)F)N=C2SC=CN12 -6.31%, O=c1[nH]nc(-c2ccc(F)cc2)cc1Cc1ccc(F)cc1 -10.7%, O=C(Nc1cccc(Cl)c1)Nc1ccnc(-c2cccnc2)n1 5.1%, CCOC(=O)N1CCN(Cc2cc(Cl)c3cccnc3c2O)CC1 -0.11%, O=C(Oc1c(CN2CCOCC2)cc(Cl)c2cccnc12)c1ccc(F)cc1 29.7%, Oc1c(CN2CCN(c3ccccc3)CC2)cc(Br)c2cccnc12 4.78%, Oc1c(CN2CCN(c3ccccn3)CC2)cc(Cl)c2cccnc12 20.1%
